Measured values published in PMC7862700, “An all-to-all approach to the identification of sequence-specific readers for epigenetic DNA modifications on cytosine”.

Assays:
Experiment in all cases: DAPPL (digital affinity profiling via proximity ligation, sequencing); 10 mM Tris-HCl pH 7.5, 50 mM NaCl, 1 mM DTT, 4% glycerol, room temperature, 30 min; GST-TFs on glutathione beads, 16-mer random dsDNA library, 0.1% formaldehyde crosslink after washing; high values mean tight binding
Conditions in all cases: protein: recombinant; tags: N-terminal GST; dsDNA, one strand shown
[1] = biological target: T1, FLI1 (Homo sapiens, UniProt Q01543 1-452)
T1 sequence: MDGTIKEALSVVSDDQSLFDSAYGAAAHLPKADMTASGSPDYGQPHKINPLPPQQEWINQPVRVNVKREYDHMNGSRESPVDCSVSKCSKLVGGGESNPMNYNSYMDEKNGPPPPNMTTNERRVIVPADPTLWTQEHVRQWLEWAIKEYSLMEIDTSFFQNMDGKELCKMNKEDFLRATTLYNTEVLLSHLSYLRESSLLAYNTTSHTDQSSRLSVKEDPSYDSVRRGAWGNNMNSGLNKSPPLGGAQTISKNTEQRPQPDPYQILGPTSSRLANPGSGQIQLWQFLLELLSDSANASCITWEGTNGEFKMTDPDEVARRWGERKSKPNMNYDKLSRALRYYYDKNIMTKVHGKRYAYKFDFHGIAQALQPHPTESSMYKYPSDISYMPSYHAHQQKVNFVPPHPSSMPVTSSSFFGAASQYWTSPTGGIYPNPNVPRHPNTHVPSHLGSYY
How it was run: (§1)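 Binding signal is given per hexamer as its read frequency for a factor divided by its frequency in the tag-only sample. GST-fused human transcription factors were expressed in yeast, captured on glutathione beads, barcoded with DNA and pooled with that sample, then incubated with 200 nmole of a 16-mer random double-stranded DNA library in Tris/NaCl/DTT/glycerol buffer for 30 min at room temperature. The pools were then washed, crosslinked, proximity-ligated, amplified by PCR and sequenced on an Illumina NextSeq500.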

[2] = biological target: T2, ELK1 (Homo sapiens, UniProt P19419 1-428)
T2 sequence: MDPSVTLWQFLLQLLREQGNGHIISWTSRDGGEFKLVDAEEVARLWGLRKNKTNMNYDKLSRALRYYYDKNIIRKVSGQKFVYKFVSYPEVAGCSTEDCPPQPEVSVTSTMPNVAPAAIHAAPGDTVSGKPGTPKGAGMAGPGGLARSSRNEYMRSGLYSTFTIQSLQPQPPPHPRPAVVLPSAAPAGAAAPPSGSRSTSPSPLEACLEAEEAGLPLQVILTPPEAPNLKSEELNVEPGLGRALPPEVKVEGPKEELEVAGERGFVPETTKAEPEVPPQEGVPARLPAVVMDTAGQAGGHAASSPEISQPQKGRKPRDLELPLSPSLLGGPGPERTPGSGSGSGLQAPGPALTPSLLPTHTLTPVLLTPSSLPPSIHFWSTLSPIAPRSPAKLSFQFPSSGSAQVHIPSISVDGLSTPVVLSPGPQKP
How it was run: as §1

[3] = biological target: T3, GABPA (Homo sapiens, UniProt Q06546 1-454)
T3 sequence: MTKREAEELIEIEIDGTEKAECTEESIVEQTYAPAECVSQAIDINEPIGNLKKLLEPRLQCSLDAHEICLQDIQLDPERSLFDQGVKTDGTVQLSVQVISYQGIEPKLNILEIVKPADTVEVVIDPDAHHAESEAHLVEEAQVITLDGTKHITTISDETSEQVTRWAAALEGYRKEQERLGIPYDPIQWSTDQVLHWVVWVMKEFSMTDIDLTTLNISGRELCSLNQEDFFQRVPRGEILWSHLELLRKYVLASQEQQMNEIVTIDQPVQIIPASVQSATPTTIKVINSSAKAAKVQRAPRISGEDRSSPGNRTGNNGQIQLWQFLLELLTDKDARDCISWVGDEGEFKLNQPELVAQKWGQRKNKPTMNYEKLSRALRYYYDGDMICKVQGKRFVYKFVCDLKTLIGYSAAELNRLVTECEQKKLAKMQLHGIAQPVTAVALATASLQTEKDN
How it was run: as §1

[4] = biological target: T4, ERG (Homo sapiens, UniProt P11308 1-479)
T4 sequence: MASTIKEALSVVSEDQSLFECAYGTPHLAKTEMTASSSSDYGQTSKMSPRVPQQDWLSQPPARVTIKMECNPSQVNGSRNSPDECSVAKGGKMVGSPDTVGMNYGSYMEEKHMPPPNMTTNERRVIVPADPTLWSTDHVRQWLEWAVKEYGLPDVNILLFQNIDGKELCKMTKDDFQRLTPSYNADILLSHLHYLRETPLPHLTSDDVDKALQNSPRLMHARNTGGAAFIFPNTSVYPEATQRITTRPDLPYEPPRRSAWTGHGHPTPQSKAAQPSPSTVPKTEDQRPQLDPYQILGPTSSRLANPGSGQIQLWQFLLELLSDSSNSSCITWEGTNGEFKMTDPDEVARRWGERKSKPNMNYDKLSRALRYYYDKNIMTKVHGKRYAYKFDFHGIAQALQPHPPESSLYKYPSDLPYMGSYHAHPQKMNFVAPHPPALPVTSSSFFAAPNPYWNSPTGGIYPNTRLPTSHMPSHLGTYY
How it was run: as §1

[5] = biological target: ELF1 (Homo sapiens, UniProt P32519 1-619)
ELF1, sequence (P32519 whole entry): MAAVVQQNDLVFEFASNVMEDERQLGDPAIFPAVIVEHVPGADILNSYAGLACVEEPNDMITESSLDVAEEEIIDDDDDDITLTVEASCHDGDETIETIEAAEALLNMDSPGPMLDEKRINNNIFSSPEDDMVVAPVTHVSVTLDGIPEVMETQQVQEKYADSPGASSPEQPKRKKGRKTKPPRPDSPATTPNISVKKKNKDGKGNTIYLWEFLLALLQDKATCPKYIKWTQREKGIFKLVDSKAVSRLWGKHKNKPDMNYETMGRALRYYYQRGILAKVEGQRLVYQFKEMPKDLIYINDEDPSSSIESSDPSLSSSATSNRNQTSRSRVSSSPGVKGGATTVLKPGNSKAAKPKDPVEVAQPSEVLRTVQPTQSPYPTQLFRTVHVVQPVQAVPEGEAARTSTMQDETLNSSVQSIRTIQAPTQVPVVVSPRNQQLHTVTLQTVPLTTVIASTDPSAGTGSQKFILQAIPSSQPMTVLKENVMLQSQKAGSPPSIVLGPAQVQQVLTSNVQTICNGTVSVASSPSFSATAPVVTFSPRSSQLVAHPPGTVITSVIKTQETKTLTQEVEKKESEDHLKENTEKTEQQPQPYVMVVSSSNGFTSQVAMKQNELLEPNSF
How it was run: as §1

[6] = biological target: T5, EHF (Homo sapiens, UniProt Q9NZC4 1-300)
T5 sequence: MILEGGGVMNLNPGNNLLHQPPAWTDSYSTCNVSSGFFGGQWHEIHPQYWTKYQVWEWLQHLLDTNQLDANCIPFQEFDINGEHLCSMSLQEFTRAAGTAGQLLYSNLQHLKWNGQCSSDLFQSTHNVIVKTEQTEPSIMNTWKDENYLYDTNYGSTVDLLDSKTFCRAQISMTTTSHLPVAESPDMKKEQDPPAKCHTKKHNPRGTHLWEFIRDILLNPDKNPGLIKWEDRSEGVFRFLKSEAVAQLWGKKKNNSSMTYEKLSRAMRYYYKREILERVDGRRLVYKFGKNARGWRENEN
How it was run: as §1

[7] = biological target: SPI1 (Homo sapiens, UniProt P17947 1-270)
How it was run: as §1

[8] = biological target: SPIB (Homo sapiens, UniProt Q01892 1-262)
SPIB, sequence (Q01892 whole entry): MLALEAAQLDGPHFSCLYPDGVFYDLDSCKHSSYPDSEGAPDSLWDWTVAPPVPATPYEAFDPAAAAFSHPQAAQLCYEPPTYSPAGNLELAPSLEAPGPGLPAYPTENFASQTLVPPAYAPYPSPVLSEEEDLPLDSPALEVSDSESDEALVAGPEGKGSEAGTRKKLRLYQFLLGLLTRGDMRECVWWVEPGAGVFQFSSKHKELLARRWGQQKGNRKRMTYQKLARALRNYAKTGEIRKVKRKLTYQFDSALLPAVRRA
How it was run: as §1

[9] = biological target: T6, ELK3 (Homo sapiens, UniProt P41970 1-407)
T6 sequence: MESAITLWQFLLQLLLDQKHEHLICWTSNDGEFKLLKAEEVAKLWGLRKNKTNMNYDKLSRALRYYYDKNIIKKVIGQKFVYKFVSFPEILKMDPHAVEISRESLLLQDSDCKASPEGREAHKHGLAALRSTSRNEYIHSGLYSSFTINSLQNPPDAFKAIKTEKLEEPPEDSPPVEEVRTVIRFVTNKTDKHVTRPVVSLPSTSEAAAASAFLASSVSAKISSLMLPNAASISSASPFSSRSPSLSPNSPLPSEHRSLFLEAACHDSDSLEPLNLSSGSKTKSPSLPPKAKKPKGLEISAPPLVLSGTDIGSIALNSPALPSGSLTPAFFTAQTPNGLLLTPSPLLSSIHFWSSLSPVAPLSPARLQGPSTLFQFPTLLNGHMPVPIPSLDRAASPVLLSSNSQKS
How it was run: as §1

[10] = biological target: T7, FEV (Homo sapiens, UniProt Q99581 1-238)
T7 sequence: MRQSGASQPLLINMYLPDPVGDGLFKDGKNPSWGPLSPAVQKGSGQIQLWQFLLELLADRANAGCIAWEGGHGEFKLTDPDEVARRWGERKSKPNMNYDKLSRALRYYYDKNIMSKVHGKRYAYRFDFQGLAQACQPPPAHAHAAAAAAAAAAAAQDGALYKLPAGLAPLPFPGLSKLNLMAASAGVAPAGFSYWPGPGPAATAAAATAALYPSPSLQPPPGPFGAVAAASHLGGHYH
How it was run: as §1

[11] = biological target: ETV5 (Homo sapiens, UniProt P41161 1-510)
ETV5, sequence (P41161 whole entry): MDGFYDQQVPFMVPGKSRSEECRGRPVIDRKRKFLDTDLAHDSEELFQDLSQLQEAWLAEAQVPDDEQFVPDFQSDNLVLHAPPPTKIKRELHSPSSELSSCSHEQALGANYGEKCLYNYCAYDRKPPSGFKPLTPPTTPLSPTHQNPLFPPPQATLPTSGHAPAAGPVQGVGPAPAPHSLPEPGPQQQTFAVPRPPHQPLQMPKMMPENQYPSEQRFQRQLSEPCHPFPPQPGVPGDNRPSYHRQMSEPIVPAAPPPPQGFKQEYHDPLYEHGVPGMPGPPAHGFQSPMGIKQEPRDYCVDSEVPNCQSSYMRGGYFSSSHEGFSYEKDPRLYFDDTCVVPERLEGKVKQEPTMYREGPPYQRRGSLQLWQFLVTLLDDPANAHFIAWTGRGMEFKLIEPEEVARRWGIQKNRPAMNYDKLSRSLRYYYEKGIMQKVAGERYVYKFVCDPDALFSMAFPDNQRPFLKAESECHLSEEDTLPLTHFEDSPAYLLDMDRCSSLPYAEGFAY
How it was run: as §1

[12] = biological target: T8, SPIC (Homo sapiens, UniProt Q8N5J4 1-248)
T8 sequence: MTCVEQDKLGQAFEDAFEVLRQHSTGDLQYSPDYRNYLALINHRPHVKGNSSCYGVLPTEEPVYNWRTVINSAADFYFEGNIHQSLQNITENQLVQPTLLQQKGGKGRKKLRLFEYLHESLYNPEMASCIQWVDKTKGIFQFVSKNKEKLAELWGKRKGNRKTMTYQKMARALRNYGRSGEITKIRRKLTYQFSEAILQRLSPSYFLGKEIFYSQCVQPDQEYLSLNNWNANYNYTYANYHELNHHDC
How it was run: as §1

[13] = biological target: ELF4 (Homo sapiens, UniProt Q99607 1-663)
ELF4, sequence (Q99607 whole entry): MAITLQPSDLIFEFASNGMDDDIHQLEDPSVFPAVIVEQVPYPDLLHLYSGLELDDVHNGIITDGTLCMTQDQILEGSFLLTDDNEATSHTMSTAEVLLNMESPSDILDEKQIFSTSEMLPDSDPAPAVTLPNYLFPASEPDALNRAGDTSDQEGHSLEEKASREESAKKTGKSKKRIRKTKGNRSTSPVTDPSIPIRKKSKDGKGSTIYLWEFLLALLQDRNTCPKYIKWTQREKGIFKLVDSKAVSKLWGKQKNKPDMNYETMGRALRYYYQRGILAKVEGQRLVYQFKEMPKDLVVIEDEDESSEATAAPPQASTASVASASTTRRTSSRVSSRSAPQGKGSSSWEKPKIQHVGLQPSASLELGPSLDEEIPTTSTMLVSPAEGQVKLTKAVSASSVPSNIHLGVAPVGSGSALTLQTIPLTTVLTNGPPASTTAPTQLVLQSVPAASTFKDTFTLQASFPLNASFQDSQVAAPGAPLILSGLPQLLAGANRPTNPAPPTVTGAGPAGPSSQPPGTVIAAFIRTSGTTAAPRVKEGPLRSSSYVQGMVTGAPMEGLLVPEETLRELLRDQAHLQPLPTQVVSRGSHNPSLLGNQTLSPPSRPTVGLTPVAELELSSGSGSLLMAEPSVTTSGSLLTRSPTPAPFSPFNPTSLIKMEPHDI
How it was run: as §1

[14] = biological target: ETV1 (Homo sapiens, UniProt P50549 1-477)
ETV1, sequence (P50549 whole entry): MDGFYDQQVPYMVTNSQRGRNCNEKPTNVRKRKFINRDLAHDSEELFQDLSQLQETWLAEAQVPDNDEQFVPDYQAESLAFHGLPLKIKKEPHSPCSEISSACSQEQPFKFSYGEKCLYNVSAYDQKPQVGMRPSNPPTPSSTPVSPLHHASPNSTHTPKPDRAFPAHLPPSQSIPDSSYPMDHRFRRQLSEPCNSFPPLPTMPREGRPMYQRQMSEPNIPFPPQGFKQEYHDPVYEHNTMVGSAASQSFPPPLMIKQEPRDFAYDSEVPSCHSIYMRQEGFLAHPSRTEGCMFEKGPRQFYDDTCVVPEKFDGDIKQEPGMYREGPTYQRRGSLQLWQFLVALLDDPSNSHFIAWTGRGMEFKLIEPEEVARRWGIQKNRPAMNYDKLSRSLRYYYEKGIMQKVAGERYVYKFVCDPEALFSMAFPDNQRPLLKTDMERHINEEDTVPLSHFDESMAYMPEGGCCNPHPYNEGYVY
How it was run: as §1

[15] = biological target: T9, ERF (Homo sapiens, UniProt P50548 1-548)
T9 sequence: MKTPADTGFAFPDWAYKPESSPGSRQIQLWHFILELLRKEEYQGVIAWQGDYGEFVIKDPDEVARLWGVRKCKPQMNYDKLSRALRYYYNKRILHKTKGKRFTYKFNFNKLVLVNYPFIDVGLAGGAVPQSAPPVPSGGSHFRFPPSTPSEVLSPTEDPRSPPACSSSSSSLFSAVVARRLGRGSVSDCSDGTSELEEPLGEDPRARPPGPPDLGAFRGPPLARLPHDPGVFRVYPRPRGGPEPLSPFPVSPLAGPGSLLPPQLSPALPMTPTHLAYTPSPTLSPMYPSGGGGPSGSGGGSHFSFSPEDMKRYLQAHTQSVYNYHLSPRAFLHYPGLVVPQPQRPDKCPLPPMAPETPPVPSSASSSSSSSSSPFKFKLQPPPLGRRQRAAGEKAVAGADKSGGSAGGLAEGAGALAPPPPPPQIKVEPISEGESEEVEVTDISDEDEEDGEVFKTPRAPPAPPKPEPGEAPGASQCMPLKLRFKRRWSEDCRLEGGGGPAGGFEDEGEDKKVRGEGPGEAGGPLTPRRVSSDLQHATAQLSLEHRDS
How it was run: as §1

[16] = biological target: T10, ETV3L (Homo sapiens, UniProt Q6ZN32 1-361)
T10 sequence: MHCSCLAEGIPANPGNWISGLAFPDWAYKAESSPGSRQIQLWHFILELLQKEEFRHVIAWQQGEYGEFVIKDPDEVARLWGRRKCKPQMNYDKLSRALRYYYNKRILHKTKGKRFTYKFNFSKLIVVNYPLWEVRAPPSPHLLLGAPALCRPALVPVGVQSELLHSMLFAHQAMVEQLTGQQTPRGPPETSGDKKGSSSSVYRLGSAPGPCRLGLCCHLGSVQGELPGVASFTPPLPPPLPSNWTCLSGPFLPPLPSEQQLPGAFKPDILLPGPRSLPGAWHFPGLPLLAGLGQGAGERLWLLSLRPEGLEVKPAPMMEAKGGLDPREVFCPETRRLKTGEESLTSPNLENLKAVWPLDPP
How it was run: as §1

[17] = biological target: T11, ETS2 (Homo sapiens, UniProt P15036 1-469)
T11 sequence: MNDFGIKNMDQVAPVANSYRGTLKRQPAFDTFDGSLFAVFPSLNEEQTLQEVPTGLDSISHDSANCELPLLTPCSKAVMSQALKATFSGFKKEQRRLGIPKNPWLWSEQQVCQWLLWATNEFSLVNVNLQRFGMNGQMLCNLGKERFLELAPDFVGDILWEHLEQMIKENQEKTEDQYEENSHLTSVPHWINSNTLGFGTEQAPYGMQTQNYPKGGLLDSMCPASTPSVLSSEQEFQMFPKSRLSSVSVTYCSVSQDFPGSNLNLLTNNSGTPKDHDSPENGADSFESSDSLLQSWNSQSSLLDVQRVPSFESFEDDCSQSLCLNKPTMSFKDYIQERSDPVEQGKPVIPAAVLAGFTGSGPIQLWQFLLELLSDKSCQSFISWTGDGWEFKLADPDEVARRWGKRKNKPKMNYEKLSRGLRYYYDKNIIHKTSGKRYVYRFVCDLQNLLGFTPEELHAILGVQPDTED
How it was run: as §1

[18] = biological target: T12, ELF5 (Homo sapiens, UniProt Q9UKW6-2 1-255)
T12 sequence: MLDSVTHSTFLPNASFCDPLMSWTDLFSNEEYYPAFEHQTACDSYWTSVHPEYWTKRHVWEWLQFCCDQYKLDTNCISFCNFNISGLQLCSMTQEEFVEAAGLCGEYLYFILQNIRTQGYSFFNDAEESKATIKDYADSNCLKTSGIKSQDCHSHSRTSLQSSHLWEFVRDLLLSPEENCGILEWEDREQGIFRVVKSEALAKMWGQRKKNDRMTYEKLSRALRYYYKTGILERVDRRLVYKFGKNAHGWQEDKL
How it was run: as §1

[19] = biological target: T13, ETV3 (Homo sapiens, UniProt P41162-2 1-143)
T13 sequence: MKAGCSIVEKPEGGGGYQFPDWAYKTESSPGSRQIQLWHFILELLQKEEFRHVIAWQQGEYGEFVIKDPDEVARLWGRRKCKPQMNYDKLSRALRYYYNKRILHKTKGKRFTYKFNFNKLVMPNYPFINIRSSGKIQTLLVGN
How it was run: as §1

[20] = biological target: ETV6 (Homo sapiens, UniProt P41212 1-452)
ETV6, sequence (P41212 whole entry): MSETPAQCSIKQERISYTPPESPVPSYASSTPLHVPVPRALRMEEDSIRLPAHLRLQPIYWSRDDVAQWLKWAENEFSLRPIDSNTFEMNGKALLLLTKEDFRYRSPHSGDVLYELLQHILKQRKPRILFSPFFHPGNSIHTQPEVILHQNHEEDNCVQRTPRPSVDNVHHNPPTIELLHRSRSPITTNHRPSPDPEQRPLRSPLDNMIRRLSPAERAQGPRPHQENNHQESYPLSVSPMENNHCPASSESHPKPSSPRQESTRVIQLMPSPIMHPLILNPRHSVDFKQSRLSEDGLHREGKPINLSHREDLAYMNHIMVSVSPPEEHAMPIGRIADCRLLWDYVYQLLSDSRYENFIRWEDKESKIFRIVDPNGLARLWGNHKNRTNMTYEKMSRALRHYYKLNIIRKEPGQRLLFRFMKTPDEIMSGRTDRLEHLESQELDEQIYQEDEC
How it was run: as §1

GTCCCA
binding signal [1]: 1.03 fold enrichment (6-mer frequency, TF over GST control) | binding signal [2]: 1.14 fold enrichment (6-mer frequency, TF over GST control) | binding signal [3]: 1.11 fold enrichment (6-mer frequency, TF over GST control) | binding signal [4]: 1.17 fold enrichment (6-mer frequency, TF over GST control) | binding signal [5]: 1.14 fold enrichment (6-mer frequency, TF over GST control) | binding signal [6]: 1.1 fold enrichment (6-mer frequency, TF over GST control) | binding signal [7]: 1.13 fold enrichment (6-mer frequency, TF over GST control) | binding signal [8]: 1.06 fold enrichment (6-mer frequency, TF over GST control) | binding signal [9]: 1.18 fold enrichment (6-mer frequency, TF over GST control) | binding signal [10]: 1.12 fold enrichment (6-mer frequency, TF over GST control) | binding signal [11]: 1.05 fold enrichment (6-mer frequency, TF over GST control) | binding signal [12]: 1.12 fold enrichment (6-mer frequency, TF over GST control) | binding signal [13]: 1.13 fold enrichment (6-mer frequency, TF over GST control) | binding signal [14]: 1.14 fold enrichment (6-mer frequency, TF over GST control) | binding signal [15]: 1.12 fold enrichment (6-mer frequency, TF over GST control) | binding signal [16]: 1.13 fold enrichment (6-mer frequency, TF over GST control) | binding signal [17]: 1.05 fold enrichment (6-mer frequency, TF over GST control) | binding signal [18]: 1.12 fold enrichment (6-mer frequency, TF over GST control) | binding signal [19]: 1.07 fold enrichment (6-mer frequency, TF over GST control) | binding signal [20]: 1.03 fold enrichment (6-mer frequency, TF over GST control)
